The panel holds about 83,000 compounds, 20% with a hit somewhere; the sample as a whole holds those more often.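 The test compound was applied at a single concentration to cells in 96-well plates for 48 hours, and percent growth was recorded.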 Values without a mark were called inactive. Activity calls are given as the source filed them. How the source made its calls: active means growth percent below 10; inactive means the rest.

This is an account of results in PubChem BioAssay (NCI).

Test systems include HCT-15 colon; SNB-75 CNS; SNB-19 CNS; U251 CNS; PC-3 prostate; SK-MEL-5 melanoma; UACC-62 melanoma; LOX IMVI melanoma; SK-MEL-28 melanoma; SK-MEL-2 melanoma; EKVX NSCLC; SN12C renal; UO-31 renal; TK-10 renal; ACHN renal; CAKI-1 renal; A498 renal; CCRF-CEM leukemia; MOLT-4 leukemia.
Assay in all cases: NCI-60 one-dose screen, 48 h (100 = growth as untreated, 0 = no growth, -100 = all killed)
Holding throughout (settings): 10 µM

On to `Cc1ccc(-c2nc3ccc(C(=O)N=Nc4c(O)[nH]c5ccc(Br)cc45)cc3[nH]2)cc1`, for which the growth in the assay with HCT-15 colon was 96.6%; in the assay with SNB-75 CNS, 107%; in the assay with SNB-19 CNS, 46.1%; in the assay with U251 CNS, -76% (active); in the assay with PC-3 prostate, 62.6%; in the assay with SK-MEL-5 melanoma it was 84.1%. Moreover, the growth in the assay on UACC-62 melanoma is 98%; with LOX IMVI melanoma, -27.8% (active); in the assay on SK-MEL-28 melanoma, 99.3%; in the assay on SK-MEL-2 melanoma, 113%; in the assay with EKVX NSCLC, 94.9%; in the assay on SN12C renal, 95.3%. Moreover, the growth is 80.3% with UO-31 renal; 114% in the assay with TK-10 renal; 101% in the assay with ACHN renal; 92.7% in the assay with CAKI-1 renal; 137% in the assay on A498 renal; 34.7% in the assay on CCRF-CEM leukemia.
As for `CC(C)(C)c1ccc(NCc2cn(-c3ccc(C(=O)O)cc3)nc2-c2ccc(C#N)cc2)cc1`, the growth with HCT-15 colon was -54.6% (active); in the assay with SNB-75 CNS it was 59.1%; with SNB-19 CNS, 24.6%; in the assay on U251 CNS, 22.8%; in the assay with PC-3 prostate, 20.6%; in the assay with SK-MEL-5 melanoma, 7.94% (active). Besides, the growth in the assay with UACC-62 melanoma was 8.63% (active); in the assay with LOX IMVI melanoma it was 23.5%; with SK-MEL-28 melanoma, 28.1%; in the assay with SK-MEL-2 melanoma, 53.1%; in the assay on EKVX NSCLC it was -36.7% (active); in the assay on SN12C renal, 16.1%. The growth with UO-31 renal was 35.7%; in the assay with TK-10 renal, 86.3%; in the assay on ACHN renal, 27%; in the assay with CAKI-1 renal, 34.4%; with A498 renal, 58.2%; in the assay on CCRF-CEM leukemia, 16.3%. Further, the growth with MOLT-4 leukemia is 8.13% (active).
`Cc1cc(C)nc(SCC(=O)Nc2ccc(S(N)(=O)=O)cc2)n1`: the growth was 104% in the assay on HCT-15 colon; 127% with SNB-75 CNS; 94.1% with SNB-19 CNS; 101% in the assay on U251 CNS; 98.2% in the assay with PC-3 prostate; 96.7% with UACC-62 melanoma. Besides, the growth with LOX IMVI melanoma is 96.7%; in the assay on SK-MEL-28 melanoma, 110%; in the assay on SK-MEL-2 melanoma, 103%; in the assay on EKVX NSCLC, 99.8%; in the assay with SN12C renal it was 105%; with UO-31 renal it was 87.1%. Moreover, the growth with TK-10 renal was 102%; in the assay with ACHN renal it was 101%; in the assay with CAKI-1 renal it was 96.5%; with A498 renal, 123%; in the assay on CCRF-CEM leukemia, 97.1%.
With `COc1ccc(/C(CSc2nnc(-c3c[nH]c4ccccc34)n2-c2ccccc2)=N/O)cc1`, the growth with HCT-15 colon was 15.3%; in the assay on SNB-75 CNS, 63.3%; with SNB-19 CNS it was 40.3%; with U251 CNS, 39.4%; in the assay on PC-3 prostate it was 23.1%; in the assay on SK-MEL-5 melanoma, -10.2% (active). Moreover, the growth with UACC-62 melanoma is 31.4%; with LOX IMVI melanoma it was -78.2% (active); in the assay on SK-MEL-2 melanoma it was 5.87% (active); in the assay on EKVX NSCLC, 15.1%; in the assay on SN12C renal, 45.8%; in the assay with UO-31 renal, 18.2%. For the same compound, the growth in the assay with TK-10 renal is 42.7%; with ACHN renal, 22.3%; in the assay on CAKI-1 renal it was 20.1%; with A498 renal, 69.8%; in the assay on CCRF-CEM leukemia, 16.5%; in the assay with MOLT-4 leukemia, 16.7%.
With `CCNCCCn1c2c(c3cc(OC)c(OC)cc3c1=O)C(=O)c1cc3c(nc1-2)OCO3`, the growth in the assay with HCT-15 colon is -83% (active); with SNB-75 CNS it was 56.5%; with SNB-19 CNS it was 24.9%; with U251 CNS, 21.7%; in the assay on PC-3 prostate, 43.7%; with SK-MEL-5 melanoma it was 22.5%. In addition, the growth is -15.3% (active) in the assay with UACC-62 melanoma; -97.9% (active) with LOX IMVI melanoma; 71% in the assay with SK-MEL-28 melanoma; 125% with SK-MEL-2 melanoma; 76.6% with EKVX NSCLC; -89.2% (active) in the assay with SN12C renal. Further, the growth in the assay on UO-31 renal is -97.8% (active); in the assay with TK-10 renal it was 98.3%; in the assay with ACHN renal, 2.02% (active); in the assay on CAKI-1 renal, 7.87% (active); in the assay on A498 renal, 87.1%; in the assay with CCRF-CEM leukemia, 0.158% (active). In the assay with MOLT-4 leukemia, the growth is -14.2% (active).
In the case of `CONC[C@]1(C)C=C2C(=O)[C@](C)(O)C3(CC3)C(C)=C2[C@H]1O`, the growth is -24.4% (active) with HCT-15 colon; -80.9% (active) in the assay with SNB-75 CNS; -10.7% (active) with SNB-19 CNS; 3.39% (active) with U251 CNS; 3.46% (active) with PC-3 prostate; -37.4% (active) in the assay on SK-MEL-5 melanoma. Also, the growth was -90% (active) in the assay with UACC-62 melanoma; -67.3% (active) with LOX IMVI melanoma; -73.2% (active) with SK-MEL-28 melanoma; -100% (active) in the assay on SK-MEL-2 melanoma; -6.45% (active) in the assay with SN12C renal; -24.8% (active) in the assay with UO-31 renal. Further, the growth in the assay with TK-10 renal is 7.09% (active); in the assay with ACHN renal it was -25.7% (active); in the assay with CAKI-1 renal, -0.623% (active); in the assay with A498 renal, -29.7% (active); in the assay on CCRF-CEM leukemia it was 4.58% (active); in the assay on MOLT-4 leukemia, -13.9% (active).
As to `COc1ccccc1[C@H]1C(C(=O)c2ccc(Cl)cc2)C2(N[C@@H]1c1ccccc1)C(=O)Nc1ccccc12` (some centres not stated), the growth in the assay on HCT-15 colon was -18.7% (active); in the assay on SNB-75 CNS, 55.6%; in the assay with SNB-19 CNS, 13.7%; in the assay with U251 CNS it was -31% (active); in the assay on PC-3 prostate it was 5.37% (active); in the assay on SK-MEL-5 melanoma, -87.2% (active). Also, the growth is -74.9% (active) in the assay with UACC-62 melanoma; -97.3% (active) with LOX IMVI melanoma; -36.6% (active) with SK-MEL-28 melanoma; -85.9% (active) with SK-MEL-2 melanoma; 3.23% (active) with EKVX NSCLC; -89% (active) in the assay with SN12C renal. The growth with UO-31 renal is 1.13% (active); in the assay on TK-10 renal, 8.59% (active); in the assay with ACHN renal, -3.58% (active); with CAKI-1 renal, 4.17% (active); with A498 renal, -19.2% (active); in the assay on CCRF-CEM leukemia it was 4.07% (active). For the same compound, the growth with MOLT-4 leukemia was -17.7% (active).
As for `Cc1ccc(C(=O)CSc2nnc(-c3c[nH]c4ccccc34)n2-c2ccccc2)cc1`, the growth is 43.8% in the assay with HCT-15 colon; -1.21% (active) in the assay on SNB-75 CNS; 19.7% with SNB-19 CNS; 9.78% (active) in the assay with U251 CNS; 43% in the assay on PC-3 prostate; 32.9% in the assay with SK-MEL-5 melanoma. The growth in the assay with UACC-62 melanoma is 23.9%; in the assay with LOX IMVI melanoma, -19.5% (active); in the assay with SK-MEL-28 melanoma, 49%; in the assay with SK-MEL-2 melanoma, 84.7%; with EKVX NSCLC it was 53%; with SN12C renal, 24.9%. Besides, the growth in the assay on UO-31 renal is 30.3%; in the assay on TK-10 renal it was -2.18% (active); in the assay on ACHN renal, 20.4%; with CAKI-1 renal, 12.4%; with A498 renal, 85.8%; in the assay with CCRF-CEM leukemia, 60.8%. Besides, the growth in the assay on MOLT-4 leukemia is 61.7%.
